Screening results from PubChem BioAssay.
Sm TGR block: qHTS Assay for the Inhibitors of Schistosoma Mansoni Peroxiredoxins. Potency, µM (top dose mostly 114 µM), for the others: at the highest dose activity change, negative = inhibition, hits mostly inhibitors. purified TGR, DTNB reduction, TNB absorbance 405 nm. Schistosoma mansoni thioredoxin glutathione reductase (TGR), Q962Y6. 3% of 360,000 active; active means well fitted inhibition curve with a large enough effect; inconclusive means small, poorly fitted or top-dose-only effect; inactive means no such curve, though single readings can be large or run the other way; further: on the % scale 0 is the no-effect control and ±100 the full control effect; nearly all actives have a fitted effect of over 60% in size
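Kinetic colorimetric format: TGR-catalysed, NADPH-driven DTNB reduction monitored via TNB absorbance. Enzyme dispensed at 20 nM; compound exposure 15 min at room temperature before reaction start.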
SARS PLP yeast: qHTS of Yeast-based Assay for SARS-CoV PLP; S. cerevisiae expressing SARS-CoV PLpro, growth rescue; Potency, µM (doses to about 32.9 µM), for inactives: top-dose activity, positive = growth rescue, usual class: activators; 0.19% of 330,000 active; AID 485353, 2010; calls by dose curve; further: 0% is about no effect; nearly all actives have a fitted effect of over 55% in size
An asterisk follows results filed as active; ? = inconclusive; nt = not tested or not shown. Sampled rows, rich in hits. Any-hit rate of the full collection: about 3%. Potency means the concentration at half of the fitted maximal effect.

SMILES	Sm TGR block	SARS PLP yeast
CCOC(=O)c1c(C)[nH]c(C)c1S(=O)(=O)N1CCCC(C(=O)Nc2ccc(F)cc2F)C1 (stereo not drawn)	16%	nt
CCCSc1nnc(NC(=O)c2cc(=O)c3ccccc3o2)s1	-6%	nt
CC1CCN(C(=O)COC(=O)/C=C/c2ccc(Br)o2)CC1	8.9µM*	5%
COC(=O)c1ccccc1NC(=O)C1=C(C)C(=O)OC12CCC(C)CC2 (stereo not drawn)	2%	nt
Cc1cc(C)cc(N=Cc2ccc([N+](=O)[O-])s2)c1	?	-78%
CCn1nc(-c2ccccc2)c(-c2ccccc2)c(C(=O)OCCOC)c1=O	-6%	nt
COc1cccc(/C=N/NC(=O)COc2cccc3cccnc23)c1O	-1%	0%
Cc1ccc(CN(C(=O)Nc2cccc(Cl)c2)c2ccccn2)cc1	0%	nt
CCc1ccccc1NS(=O)(=O)c1ccc2c(c1)CC(=O)N2	-2%	nt
COc1ccc(N2CCN(C(=O)CS(=O)Cc3nc(-c4ccc(OC)c(OC)c4)oc3C)CC2)cc1 (stereo not drawn)	-27%	-3%
O=S(=O)(Nc1ccc(S(=O)(=O)N2CCCCC2)cc1)c1ccc(Br)s1	6.3µM*	-17%
O=C(CSc1cccc2cccnc12)NCc1ccco1	45µM*	0%
CCOc1ccc(N2C(=O)S/C(=C\c3ccc(O)c(OC)c3)C2=O)cc1	-5%	-1%
Cc1ccc(N2CCN(c3c(CN4CCCC4)c(=O)oc4ccccc34)CC2)c(C)c1	9%	nt
CCCCN1C(=O)/C(=C\c2ccco2)C(=O)N(CCc2ccccc2)C1=O	-1%	-2%
O=C1c2ccccc2NC(c2ccco2)N1NS(=O)(=O)c1ccccc1 (stereo not drawn)	-3%	-1%
COCCn1c(SCC(=O)N2CCC(C)CC2)nc2c([nH]c3ccccc32)c1=O	0%	-5%
Cc1ccc(N2C(=O)CS(=O)(=O)C23C(=O)N(Cc2ccccc2C)c2ccccc23)cc1Cl (stereo not drawn)	3%	nt
Cc1cc(C)c2c(n1)SCCN2C(=O)Nc1ccc(C(=O)Nc2cc(Cl)ccc2C)cc1	4%	nt
O=S(=O)(NCc1nc2cccnc2n1Cc1ccccc1)c1ccc2c(c1)CCCC2	2%	nt
Cc1ccc(-c2c3c(=O)n(C)c(=O)n(C)c3cn2Cc2ccccn2)cc1	35µM*	-2%
O=C(CCN1C(=O)/C(=C/c2ccco2)SC1=S)Nc1ccc(O)cc1C(=O)O	?	1%
Cc1ccc(S(=O)(=O)N(CC(=O)NCCSCc2ccco2)c2ccc(F)cc2)cc1	13µM*	0%
Cc1ccc(CCNC(=O)c2c3c(nc4ccccc24)C(=O)N(C2CCCCC2)C3)cc1	-11%	nt
Cc1cc(C)cc(NC(=O)C(=O)NCC(c2cccnc2)N2CCc3ccccc32)c1 (stereo not drawn)	3%	nt
SMILES	Sm TGR block	SARS PLP yeast
CN(CC1CCOCC1)C(=O)CC1C(=O)NCCN1Cc1ccccc1F (stereo not drawn)	?	-5%
COc1ccc(CCN2C(=O)c3[nH]nc(-c4ccccc4O)c3C2c2ccc(OC)c(OC)c2)cc1 (stereo not drawn)	5%	nt
COc1cccc(CNC(=O)CN2C(=O)N(c3cccc(Cl)c3)S(=O)(=O)c3ccccc32)c1OC	6%	nt
Cc1ccc(S(=O)(=O)N2CCN(C(=O)/C=C/c3ccco3)CC2)cc1	50µM*	2%
Cc1ccc(NC(=S)N2CCC(NC(=O)c3cccc(F)c3)CC2)cc1	-10%	2%
COc1cc(OC)c(C2CC(=O)N3CN(c4ccc(C)cc4)CSC3=C2C#N)cc1OC (stereo not drawn)	8.9µM*	1%
CCCCOc1ccc(C(=O)N(Cc2nc(-c3ccc(Cl)cc3)no2)C(C)C)cc1	3%	nt
CC1(C)CC(=O)c2cc(C(=O)NCc3ccco3)c(=O)n(-c3ccc(Cl)cc3)c2C1	32µM*	1%
O=C(On1c(-c2ccccc2)nc2ccccc2c1=O)c1ccco1	6.3µM*	nt
Cc1cccc2sc(N(Cc3cccnc3)C(=O)CCOc3ccccc3)nc12	3.5µM*	nt
O=C(CCc1nnc(Cc2c[nH]c3ccccc23)o1)NC(C1CC1)C1CC1	?	-1%
Cc1ccc2oc(-c3cccc(NC(=S)NC(=O)/C=C/c4ccco4)c3)nc2c1	-26%	0%
CCN1C(=O)/C(=C\c2ccco2)C(C(=O)OC)=C1C	-3%	3%
CCOc1ccc(N=Nc2ccc(O)c3ncccc23)cc1	1%	1%
CCOC(=O)N1CCN(S(=O)(=O)c2ccc(C(=O)NNc3nc4c(C)cc(C)cc4s3)cc2)CC1	-15%	?
CC(=O)N1CCCc2cc(S(=O)(=O)N3CCCC(C(=O)Nc4ccc(F)cc4F)C3)ccc21 (stereo not drawn)	1%	nt
Cc1ccc(C(=O)c2coc3cc([N+](=O)[O-])c(O)c([N+](=O)[O-])c23)cc1	50µM*	-89%
O=C1NC(=O)C(=Cc2ccc(-c3ccccc3[N+](=O)[O-])o2)C(=O)N1	-3%	0%
COc1cccc(OC)c1C(=O)Nc1cc(Cl)ccc1N1CCOCC1	-12%	-1%
COc1ccc(-c2c3c(=O)n(C)c(=O)n(C)c3cn2Cc2ccccn2)cc1	28µM*	-7%
CNC(=O)c1c(C)[nH]c(=S)c(C#N)c1-c1ccco1	32µM*	0%
Cc1[nH]c(C(=O)O)c(C)c1C(=O)OC(C)C	?	0%
O=C1OCC2OC(O)C(O)C(O)C2OC(=O)c2cc(O)c(O)c(O)c2-c2c(O)c(O)c3oc(=O)c4c(c(O)c(O)c5oc(=O)c2c3c54)-c2c1cc(O)c(O)c2O (stereo not drawn)	16µM*	?
CCc1cccc(CC)c1NC(=O)CN1CCN(c2ccccc2)CC1	-22%	7.1µM*
O=C(/C=C/c1ccco1)N1CCN(S(=O)(=O)c2ccc(F)c(F)c2F)CC1	5µM*	0%
SMILES	Sm TGR block	SARS PLP yeast
Cn1c(=O)c2cc(C(=O)Nc3cccc(C#N)c3)sc2c2ccccc21	-1%	nt
O=C(N(c1ccccc1)c1ccccc1)N(c1ccccc1)c1ccccc1	1%	-2%
Cc1ccc2cc3cc(C(=O)N4CCN(Cc5ccccc5)CC4)sc3nc2c1	-27%	-5%
O=C(Cn1c(-c2cccs2)cc2cc(Cl)ccc21)N1CCCCC1	5%	nt
O=C(COc1ccc(F)cc1)NC1CC(=O)N(c2ccc3c(c2)OCCO3)C1 (stereo not drawn)	7%	nt
O=C(CCn1ccc2cc(S(=O)(=O)N3CCCC3)ccc21)NCc1cccc(Br)c1	8%	nt
COc1ccc(C[C@H]2CN3C(=NC[C@H]3C)N2CCNC(=O)c2ccc(C)c(Br)c2)cc1	1%	0%
COc1ccccc1C(=O)Nc1ccc(C(=O)OCc2cc(=O)n3ccsc3n2)cc1	0%	nt
O=c1cc(-c2ccccc2)[nH]c2nc3ccccc3n12	5%	-17%
O=C(O)c1ccnc2c(O)cccc12	-15%	3%
O=C(CSc1ccccc1)N1CCN(C(=O)c2ccco2)CC1	?	0%
COc1ccc(N(CC(=O)NCCSCc2ccco2)S(=O)(=O)c2ccccc2)cc1	?	0%
CCOc1ccccc1N1C(=O)NC(=O)/C(=C/c2ccc3c4c(cccc24)CC3)C1=O	32µM*	-6%
COCCCNC(=O)C(=O)NCC(c1ccc2c(c1)OCO2)N1CCOCC1 (stereo not drawn)	0%	nt
CCCCN(C)C(=O)C1CCC(CNS(=O)(=O)c2ccc(Cl)cc2)CC1 (stereo not drawn)	10%	nt
CCCC(=O)OCCNc1cc(Sc2nc3ccccc3[nH]2)c2nonc2c1[N+](=O)[O-]	0.5µM*	-8%
CC(C)(C)OC(=O)N1CCN(C(=O)c2nc[nH]c2C(=O)N2CCN(C(=O)OC(C)(C)C)CC2)CC1	0%	-10%
CCc1ccc(NS(=O)(=O)c2ccc3[nH]cc(C(=O)NC4CCCC4)c(=O)c3c2)cc1	-9%	nt
Cc1ccc(-c2ccc(C(=O)Nc3ccccc3)o2)c2ccccc12	35µM*	-16%
Cc1ccc(S(=O)(=O)Nc2ccccc2-c2ccccc2NS(=O)(=O)c2ccc(C)cc2)cc1	5%	-14%
O=C(CCn1cccc1)Nc1cccc(F)c1	35µM*	10%
CCOc1ccc(OCC)c(NS(=O)(=O)c2ccc(-c3coc(C)n3)cc2)c1	13%	nt
